Rows were chosen to be rich in hits. Some 18% of all compounds tested hit in one or more screens of this group.
VP16 counter: VP16 counterscreen qHTS for inhibitors of ROR gamma transcriptional activity; Drosophila S2 Gal4-VP16 UAS-luciferase, luminescence, 20 h; Potency, µM (top dose mostly 53.6 µM), for the others: at the highest dose activity, negative = inhibition, actives largely listed as inhibitors; 310,000 tested, 3.5% active; AID 2546, 2010;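 also: Gal4-VP16 expression switched on by copper sulfate through the metallothionein promoter; potency is read from the fitted curve at half-maximal effect; nearly all actives have a fitted effect of over 50% in size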
IL1B secr inh: qHTS for Inhibitors of Inflammasome Signaling: IL-1-beta AlphaLISA Primary Screen | AID 743279, 2014 | activity change, % at 57.5 µM | THP-1 LPS/ATP IL-1B secretion, AlphaLISA, 16 h; hits give low values | 360,000 tested, 4.7% active; in the data active = activity change below about -50%; inconclusive = mostly about -30% to -49%
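THP-1 cells pretreated 1 hr with compounds (up to 57.5 uM final), then stimulated with LPS (250 ng/mL final) plus ATP (1.25 mM final); secreted IL-1B measured by AlphaLISA after 16 hr, decreased signal indicating inhibition.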
LDHA block: qHTS assay for inhibitors of human lactate dehydrogenase | AID 1347041, 2019 | 480,000 tested, 0.15% active | activity change, % (values are at about 110 or 230 µM) | purified LDHA, NADH/diaphorase-resazurin fluorescence; hits give low values; in the data active = activity change below about -30%; inconclusive = mostly about -25% to -30%;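 also: plate controls were DMSO wells for no effect and wells without enzyme for full effect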
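LDH5 2 nM; NADH 0.06 mM, pyruvate 0.2 mM; 200 mM Tris pH 7.4, EDTA, Tween-20; 5 min RT. Detection: diaphorase 0.133 mg/mL + resazurin 37 µM, fluorescence ex540/em590 at 0 and 20 min; normalized to enzyme-free and DMSO wells.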
RORg inh: qHTS for inhibitors of ROR gamma transcriptional activity; Nuclear receptor ROR-gamma (Mus musculus), P51450; Drosophila S2 Gal4-RORgamma UAS-luciferase reporter, 20 h; Potency, µM (series often up to 53.6 µM), without a hit: at the highest dose activity change, negative = inhibition, hits mostly inhibitors; 310,000 tested, 5.4% active; AID 2551, 2010; also: potency is read from the fitted curve at half-maximal effect; nearly all actives have a fitted effect of over 60% in size
Target sequence (P51450 whole entry, looked up, the tested form may be a part): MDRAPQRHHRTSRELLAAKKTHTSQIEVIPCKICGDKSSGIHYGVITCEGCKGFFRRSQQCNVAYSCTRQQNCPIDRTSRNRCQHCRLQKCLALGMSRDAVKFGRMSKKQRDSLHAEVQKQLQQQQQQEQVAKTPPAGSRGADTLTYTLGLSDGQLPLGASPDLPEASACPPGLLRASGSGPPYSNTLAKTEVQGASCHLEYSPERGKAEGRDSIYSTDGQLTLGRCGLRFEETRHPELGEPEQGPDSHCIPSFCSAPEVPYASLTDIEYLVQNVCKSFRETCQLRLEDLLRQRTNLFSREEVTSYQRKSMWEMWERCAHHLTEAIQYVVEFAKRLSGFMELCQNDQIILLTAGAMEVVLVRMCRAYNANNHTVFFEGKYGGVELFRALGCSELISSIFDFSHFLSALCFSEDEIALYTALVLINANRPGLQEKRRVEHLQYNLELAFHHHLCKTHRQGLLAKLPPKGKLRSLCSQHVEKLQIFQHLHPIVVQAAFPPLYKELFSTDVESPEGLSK
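Stable Schneider cell line, Gal4 DNA-binding domain fused to ROR gamma, UAS-luciferase. Cmpd 1 hr RT → CuSO4 700 uM final → 20 hr RT → luciferase reagent 10 min → luminescence.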
TDP1 cell CPT: qHTS for Inhibitors of human tyrosyl-DNA phosphodiesterase 1 (TDP1): qHTS in cells in presence of CPT | chicken DT40 Tdp1-/-;hTDP1 cells + 20 nM CPT, ATP luminescence, 48 h | Potency, µM (highest dose often 46.2 µM), without a hit: at the top dose activity change, negative = growth inhibition, usual class: inhibitors | 420,000 tested, 12% active; also: potency is read from the fitted curve at half-maximal effect; nearly all actives have a fitted effect of over 55% in size
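Chicken DT40 Tdp1-/- cells complemented with human TDP1, 400 cells/well, exposed to compounds plus 20 nM camptothecin for at least 48 h at 37 C; viability read as ATP content by CellTiter-Glo luminescence.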
DT40 TDP1 no CPT: qHTS for Inhibitors of human tyrosyl-DNA phosphodiesterase 1 (TDP1): qHTS in cells in absence of CPT; DT40 Tdp1-/- hTDP1 cells, no CPT, ATP luminescence, 48 h; Potency, µM (series often up to 46.2 µM), without a hit: at the top dose activity change, negative = growth inhibition, hits mostly inhibitors; 420,000 tested, 15% active; AID 686978, 2013; also: potency is read from the fitted curve at half-maximal effect; nearly all actives have a fitted effect of over 55% in size
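Luminescent ATP content (CellTiter-Glo) served as the growth readout. Knockout chicken DT40 cells expressing human TDP1 were exposed to compounds without camptothecin for a minimum 48 hr at 37 °C.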
* = called active by the depositor; ? = inconclusive; nt = no result given; [ ] = remark or other dose. Unless noted, calls follow the shape of the dose curve; as a rule, active = well fitted curve in the direction sought with a large enough effect; inconclusive = small, poorly fitted or top-dose-only effect, or another doubt; inactive = no such curve, though single readings can be large; an effect the other way counts as inactive or inconclusive. Unless noted, % is scaled to controls: 0 for no effect and ±100 for the full control effect.

SMILES | VP16 counter | IL1B secr inh | LDHA block | RORg inh | TDP1 cell CPT | DT40 TDP1 no CPT
Cc1ccc(/C=C(/C#N)C(=O)NC2CCCCC2)cc1C | nt | nt | -9 | nt | nt | nt
O=C(c1ccc(Br)cc1)N(c1ccccn1)C1CCCCC1 | 2% | -2 | -5 | 17% | ? | 15µM*
COc1ccc(CCNC(=O)c2cc3c(=O)n4cccc(C)c4nc3n(CC3CCCO3)c2=N)cc1 (stereo unspecified) | -8% | -11 | -3 | -23% | 3.3µM* | 10µM*
O=C(NCc1ccc(CN2CCCC2)cc1)c1cc(C2CC2)nc2ccccc12 | nt | nt | -16 | nt | nt | nt
CCOc1c(Br)cc(/C=C/c2ncc(C(=O)O)s2)cc1OC | nt | nt | 5 | nt | nt | nt
COc1ccc(OC)c(N=c2ssnc2Cl)c1 | ? | -7 | 3 | 18µM* | 12µM* | 12µM*
CCOC(=O)Cc1cc(-c2ccccc2)nc2ccc3ccccc3c12 | -1% | 28 | -1 | -17% | ? | 13µM*
COc1cccc(-c2nc(-c3c[nH]c(C(=O)N4CCCC4)c3)cs2)c1 | nt | nt | -5 | nt | nt | nt
CCCOc1cccc(NC(=O)c2cc(C)oc2C)c1 | 2% | -14 | 1 | 18% | 26µM* | 16µM*
O=C(NC(NCc1ccccc1Cl)(C(F)(F)F)C(F)(F)F)c1ccccc1 | nt | nt | 3 | nt | nt | nt
Cc1cccc(C)c1NC(=O)C(=O)c1c[nH]c2ccccc12 | nt | nt | 2 | nt | nt | nt
O=C1c2ccccc2NC(c2ccc(-c3ccccc3F)o2)N1O (stereo unspecified) | nt | nt | 0 | nt | nt | nt
CCCCCCCCN1C(=O)[C@H](CC(=O)NCCC(C)C)C[C@@]2(C(=O)OCC)CCC=C12 | nt | 9 | 2 | nt | 21µM* | 21µM*
O=C(Nc1nc(-c2ccccc2)cs1)C1COc2ccccc2O1 (stereo unspecified) | 15% | -5 | -2 | 25% | -5% | ?
Cc1ccc(NC(=O)c2ncn(CCCNCc3ccccc3)n2)cc1C | nt | ? | -6 | nt | ? | ?
CC1=C(C(=O)Nc2cc(C)on2)C(c2c(Cl)cccc2Cl)NC(=O)N1C (stereo unspecified) | nt | nt | -4 | nt | nt | nt
CC12c3ccccc3C(c3ccccc31)C1C(=O)N(c3cccnc3)C(=O)C12 (stereo unspecified) | 8% | 20 | -1 | -11% | ? | 15µM*
Cn1c(OCc2cccnc2)nc2c1c(=O)n(Cc1ccc(Cl)cc1)c(=O)n2C | nt | 18 | 0 | nt | 12µM* | 18µM*
COc1ccccc1-n1c(SCC(=O)Nc2ccccc2F)nc2[nH]ncc2c1=O | 8% | -9 | -1 | 40% | 13µM* | -22%
Cc1ccccc1Nc1nc(NC2CCCC2)nc2c1cnn2C | nt | nt | 7 | nt | nt | nt
CCc1cccc(NC(=O)Cn2nc3ccc(S(=O)(=O)C(C)(C)C)nn3c2=O)c1 | nt | nt | -1 | nt | nt | nt
Cc1cc(C)n(-c2nc3ccccc3nc2N2CCC(C)CC2)n1 | ? | 2 | -3 | ? | -17% | -26%
CC(Cc1cccs1)N(Cc1ccc(Cl)cc1)C(=O)c1ccc(C(F)(F)F)cc1 (stereo unspecified) | nt | nt | -5 | nt | nt | nt
CN(C)c1ccc(C(=S)N2CCOCC2)cc1Br | 29% | -4 | -1 | -39% | -17% | -12%
Cc1ccccc1OCC(=O)N/N=C/c1cn(C)c2ccccc12 | -10% | 13 | -9 | ? | 12% | -23%
SMILES | VP16 counter | IL1B secr inh | LDHA block | RORg inh | TDP1 cell CPT | DT40 TDP1 no CPT
COc1ccc(NC(=O)CSC2=NC3(CCCCC3)Nc3ccccc32)cc1Cl | nt | nt | 6 | nt | nt | nt
COc1ccc(-c2nc(CN3CCN(c4ccccc4OC)CC3)c(C)o2)cc1 | -4% | -97* | 3 | -30% | ? | ?
CCOC(=O)C1=NN(C(=O)COc2ccccc2)C(O)(c2ccc(Br)cc2)C1 (stereo unspecified) | 11µM* | 13 | -4 | 4.5µM* | -25% | 0%
Cc1ccc2nc(C3CCCN(C(=S)Nc4ccccc4C)C3)[nH]c2c1 (stereo unspecified) | ? | -2 | -7 | ? | ? | 21µM*
CCOc1ccc(-c2cc(CCCC(=O)NCCc3ccc(Cl)cc3)no2)cc1 | nt | nt | 0 | nt | ? | -18%
CCOc1ccc(CCNC(c2nnc(-c3ccccc3)o2)c2ccccc2Cl)cc1OCC (stereo unspecified) | nt | nt | 4 | nt | 15µM* | 15µM*
O=C(c1ccc2nc3ccccc3c(=O)n2c1)N1CCN(Cc2ccc3c(c2)OCO3)CC1 | -6% | ? | 2 | 20% | 29µM* | ?
Cc1ccc(NC(=O)Cc2nc(-c3ccccc3)oc2C)nc1 | nt | nt | -2 | nt | nt | nt
Cc1ccc(CN2C3=NCCCN3c3ccccc32)cc1 | 4% | -4 | 0 | -5% | 15µM* | ?
O=C(NCC(c1ccccc1)N1CCOCC1)c1cc(-c2cccs2)on1 (stereo unspecified) | nt | nt | -32* | nt | nt | nt
COc1cccc(CNC(=O)c2cc(-c3ccc(Cl)s3)nc3ccccc23)c1 | nt | nt | -16 | nt | ? | ?
O=C(NC1CCCC1)C1(c2cccc(Cl)c2)CCC1 | nt | nt | 4 | nt | nt | nt
CCN(CC(=O)Nc1ccccc1SC)Cc1nc2ccccc2c(=O)[nH]1 | 0.79µM* | 66 | -10 | 0.22µM* | 0.65µM* | 2.1µM*
CCc1nnc(NC(=O)CSc2ccc(-c3nc4ccc(C)cc4[nH]3)cn2)s1 | ? | 8 | -2 | ? | ? | ?
COc1ccccc1C(=O)N1CCCC(c2nc(SCCN3CCOCC3)ncc2C)C1 (stereo unspecified) | nt | nt | nt | nt | -10%[9.04 µM] | ?
C/C=C/C=C/C(=O)NC(C)c1cc(F)ccc1F (stereo unspecified) | nt | nt | -2 | nt | nt | nt
CCc1ccccc1O | 7% | nt | nt | 35% | nt | nt
Cc1cccc(C)c1NC(=S)NC(=O)CCc1ccccc1 | 10µM* | 15 | 3 | 2.8µM* | 4% | -25%
O=[N+]([O-])c1cccc(C(F)(F)F)c1 | -2% | nt | nt | 35% | nt | nt
Cc1ccc(Cl)cc1Nc1nc(-c2sc(NC(=O)c3ccco3)nc2C)cs1 | -5% | -19 | 10 | 6% | ? | ?
CCN(CC)c1ccc(C(=O)NN2CC(O)=C(c3nc(-c4ccc(Cl)cc4)cs3)C2=N)cc1 | nt | nt | 9 | nt | nt | nt
O=C(c1ccc(-c2ccccc2)cc1)C1CCCN(C(=O)Cn2cncn2)C1 (stereo unspecified) | -5% | 16 | 4 | 29% | ? | ?
